Measured values reported in PubChem BioAssay AID1347426 (Functional Genomics Laboratory (NCATS/FGL), 2020).
In all, about 31,000 sequences went through this assay and about 1,400 (4.5%) were called active.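 Rule for the calls: active = median seed-adjusted z-score above 1 or below -1; inactive = the rest.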 Only a selection was taken, and actives are over-represented in it overall.

Test: Novel Modifiers of Survival Motor Neuron (SMN) Protein: Gene Identification via Genome-wide siRNA Screen;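 note: luminescence tracks full-length SMN protein made from the SMN2 reporter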
Details: HEK293T SMN2-luciferase reporter, siRNA knockdown, 72 h; actives lie on both sides
Summary of the method: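 HEK293T cells stably expressing an SMN2 splicing/cDNA-luciferase reporter were reverse-transfected with a druggable-genome siRNA library and read by luminescence at 72 hours; hits defined by MAD score above 1.0 or below -1.0.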

Sequence	median seed-adjusted z-score
GACUCGUGGUUUGAAGUGATT against ZNRF1	-0.808 (inactive)
GGGACUUCAUGUUCGAGCATT against DNAI2	0.12 (inactive)
CAGACUGAAGGGUUCCGAATT against MLH3	0.228 (inactive)
GGAGUGAAGACUUCGAGAATT against KCNN2	-0.0251 (inactive)
GACUCUGAAUGCUUGCUGUTT against MMS19	0.0142 (inactive)
GCCUGGAACUCGUUAGCAATT against TRMT11	-0.707 (inactive)
GUUCCAUCCUGAUUCAAAUTT against PIGM	1.36 (active)
GCAAGGAGUAUAACAUGUATT against SKAP1	-0.00637 (inactive)
ACAUGAAGGUGAAUCCUGUTT against COX4I2	-0.0202 (inactive)
GAGUCAAAUUUGUGAAGAATT against GLO1	-0.0827 (inactive)
GCAAGUGGUUUGUCAGUAATT against B3GALT5	0.144 (inactive)
GGCUACAAAUGUUCAUCGATT against LRP6	-0.116 (inactive)
GACUCAUAUGGACCAGUUATT against ZNF460	-0.302 (inactive)
GGAAAAGGAACGGAAUAAATT against MLN	-0.422 (inactive)
UGUGGAUCUGCUUACCAAATT against ZFAND2B	0 (inactive)
AAUUCGAGCUGGUGCCAUCTT against MYCL1	0.0658 (inactive)
CCAUGGAUUUUAUGAGGAATT against ECHDC1	0.554 (inactive)
GACUCAUACCAAUCACGAATT against JMJD1A	0.466 (inactive)
GGACAUCUAUGUUAUAUGUTT against TRIM65	-0.599 (inactive)
UGGAAUAAGUGGGCUCUGATT against ADM	0.65 (inactive)
GGAGUGCGAUGGACAAUUUTT against LCT	0.411 (inactive)
GGUGGAACUUUUAAUCAAATT against GABPB2	0.441 (inactive)

Sequence	median seed-adjusted z-score
GAAUGGAAGAUUUCACCUUTT against SNAPC3	-1.72 (active)
GGAUCACGAUGAAGACAAATT against CTSL3	1.07 (active)
GAGCCGUACUAUGACCUGATT against SSTR2	-0.162 (inactive)
GGUGAAAGGUCAGAUCUAATT against ZNF436	0.00767 (inactive)
GAUAUUUGAUUGAUGUAGATT against DUSP11	-0.0184 (inactive)
CGAGGACAUUGAUAACGAATT against CCNB2	0.0328 (inactive)
GGAGGAUACUUUAGAACAATT against NDC80	0.0855 (inactive)
GAUCAAAUAUGACUUCCUATT against GPR103	0 (inactive)
GGGACUGGGAUUUACGUUATT against MTMR11	-0.0244 (inactive)
GGACCCAGUAUUUCAGGAATT against SFXN4	-0.174 (inactive)
CCUCAACUAUCAGAACAAUTT against KLF10	0.616 (inactive)
GGAUAAGGACGACCAGAUUTT against HPCAL4	0.282 (inactive)
GGUCAUUGCCCGAACAAUATT against BNC1	-0.631 (inactive)
AAAUCCCGGUGAUCAUCGATT against MAP1LC3A	0 (inactive)
GAAUAACCGUUGGUUUAAUTT against U2AF1	2.08 (active)
GGGAAAAGCUUGACGAUUATT against RNF139	0.175 (inactive)
AAACACCGCUGUUCCGUAATT against MED8	-1.61 (active)
GCAGCCUUGUCAUCGACAATT against PDLIM1	-0.189 (inactive)
GCUUCCCGAUUAACUGAAATT against MECP2	-0.332 (inactive)
GCUUUGAGAUUUUCGAGGATT against MYO1B	0.903 (inactive)
GUACCAAUACUGAUAAGAATT against SLC9A11	-0.12 (inactive)
CCCUCGGGAUCACACUUAUTT against MFSD1	-0.0833 (inactive)

Sequence	median seed-adjusted z-score
GGGCAACAGUUGAACACCATT against PDK4	-0.693 (inactive)
GCUCAUUCCAGGUCAAUCATT against MLL3	-0.248 (inactive)
UCCAGCAAGUGGCCAAGAATT against DUPD1	-0.406 (inactive)
GUACUUACCUUGUGAGGCATT against VAV3	0 (inactive)
CUGGAAUGGUUGUCUGGUATT against SERTAD1	0.376 (inactive)
CAUCAAGCCUCAUCUAAUATT against CHD1	-1.03 (active)
GUAUGUUCCACAUAAUGAATT against CYP19A1	-0.321 (inactive)
GCAAGAUCCCAAAUCAGCATT against ADAT1	0.404 (inactive)
GCAUUGUCUCUCUUAUGUUTT against SYVN1	-1.41 (active)
GCAAAGGCACUGAAUCGAATT against MAP4K5	-0.309 (inactive)
AGAAGAUCAUAGGCAGCAATT against KLK8	0.736 (inactive)
GGCCGUCAGUAAUACAUCUTT against ZBTB33	0.164 (inactive)
GUAAAUCACCGGCUACAAATT against ITGA3	0 (inactive)
CAGUCCCUAUUUCAAAAUATT against PDE6G	0.0109 (inactive)
CAUUUGCGGUUCGGACAAATT against CACNB2	0 (inactive)
GGCUUGAUAUUUGACAGAATT against BBOX1	0.152 (inactive)
GGAUGAGAAGGAUAAUGAUTT against IRF6	-1.79 (active)
AGACACCUCCUAGGACUAUTT against MZF1	0.215 (inactive)
GGAACUGCUGCAUUAGAUATT against ITCH	0.199 (inactive)
CCAAAUACAUCGCAUUAGATT against GTPBP4	1.01 (active)
GGGCCGCUUUAGAAAGGUATT against SNX1	0.0261 (inactive)
GGGCUGUUAUUUCAAGAAATT against GALNT13	-0.0149 (inactive)

Sequence	median seed-adjusted z-score
GCAACUCCAAUGUCAGUGATT against TAF9B	-0.0247 (inactive)
GGUCACCACCAAAUACGUUTT against B4GALNT2	-0.174 (inactive)
CGACUACCCAUACUCUCCATT against CDC34	0 (inactive)
CGAUAGCACCUUCCUGUUUTT against GALT	0.484 (inactive)
GCCUCUAAGUCUCGAGGAATT against TRPM3	-0.633 (inactive)
UGAGCACAAUCAAGUCUAATT against BRD4	1.13 (active)
CCUCGAGGAGAUUAACAAATT against NPEPL1	1.12 (active)
CCACCACAGAUUUUCCUAUTT against CD300A	-0.414 (inactive)
GGUUGAAGAUGGUACUCCUTT against ADAMTS20	1.44 (active)
GGUGCAAGAGAGUCCGUUUTT against D2HGDH	-0.637 (inactive)
CAUGCGGUCUUAGAAAUGATT against HNRPUL1	-0.047 (inactive)
CAAAGAUCAUGAUAUUCCATT against JUB	-0.0898 (inactive)
GCAUCACCUUCUUUCGGAUTT against UNC13A	-2.1 (active)
GCUCCAUCCUUAUUCAACATT against ZIK1	-0.0627 (inactive)
AGGGAGGUGUUUAACGGCATT against HMOX1	0.45 (inactive)
CUACCGGGCUGACCUCAAATT against GPR153	-1.08 (active)
CUACAAGACAGGCAAUCUATT against IFI30	0.401 (inactive)
UUGAUAAGGUUAAACCACATT against CSTA	-0.351 (inactive)
ACCACGCAUUAAAACCAAATT against PRKCE	0.568 (inactive)
CAAACCUAACUAUACAUAATT against ZNF107	0.0761 (inactive)
CCACCUCUACCAAACAUUUTT against IL2RG	-0.155 (inactive)
AGAUCGACAAGAUGCAAGATT against FOXN1	0.226 (inactive)

Sequence	median seed-adjusted z-score
CUAGUGAUCUUUUAGAGUUTT against CSGALNACT2	0.236 (inactive)
GGAUUCACACGGGAAUUAATT against ZNF649	0.259 (inactive)
GCACCUACUUCAUCUAUAGTT against EDA	0.316 (inactive)
GCCCACUGACCAUACCUCATT against NAT6	-0.327 (inactive)
GGGCCUACUUUACAUCACATT against TXNDC14	-2.39 (active)
GACUCAUACGAGCGCAUUATT against SEMA4F	0.139 (inactive)
CUCUUUAGCCGCUUCAUUATT against FMNL1	-0.3 (inactive)
AGCUCAACCAUAACGUGAATT against DIRAS2	-1.25 (active)
GGUGAUGACUGCUUGAUGATT against PSKH1	-2.03 (active)
GGGACUAGCUCUUCGCAUATT against PTGER3	-0.321 (inactive)
CAGUGGACUUCCAACCCAATT against SF3A1	-1.09 (active)
AAUCGCUCAUGGUUUUUAATT against LRFN3	0.483 (inactive)
AGUUGUUGGAAUGACCUUATT against CLEC5A	-1.07 (active)
GCAGUUUCGAAAUCAACGATT against TEX14	-0.107 (inactive)
GCACUUAUGCUGAUGAAGATT against ZNF398	0.119 (inactive)
GCCUCCACGGAAGAUGUAATT against ZNF746	0.1 (inactive)
CGACAGUCUUGCUGAAAAATT against NOTO	-0.193 (inactive)
GGACCAGUCUGCCUAUGUATT against NXF5	-0.396 (inactive)
GAAGGUGGAUUGCAACAAATT against GPX6	0.35 (inactive)
AGUCCUCUAUCAACCUCUUTT against RXFP3	-0.0651 (inactive)
GCUGAUACCUUCUACCGUATT against GDPD2	-0.0868 (inactive)
